Results published in PubChem BioAssay (NCI).
The panel holds about 83,000 compounds, 20% with a hit somewhere; the sample as a whole holds those more often.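 Single-dose data. Exposure time 48 hours. Values below 10 considered active.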 Active and inactive are the calls of the source.

How the values were obtained:
Assay in all cases: NCI-60 one-dose screen, 48 h (100 = growth as untreated, 0 = no growth, -100 = all killed)
Details in all cases: 10 µM unless noted
SR leukemia = test system: SR leukemia
RPMI-8226 leukemia = test system: RPMI-8226 leukemia
OVCAR-8 ovarian = test system: OVCAR-8 ovarian
OVCAR-4 ovarian = test system: OVCAR-4 ovarian
SK-OV-3 ovarian = test system: SK-OV-3 ovarian
IGROV1 ovarian = test system: IGROV1 ovarian
OVCAR-3 ovarian = test system: OVCAR-3 ovarian
HS 578T breast = test system: HS 578T breast
NCI/ADR-RES ovarian = test system: NCI/ADR-RES ovarian

Measured: growth

COc1ccc(C(=O)Nc2cccc(C3CC(=O)c4c(cc(OC)c(OC)c4OC)O3)c2)cc1 (stereo not given)
inactive: SR leukemia 13.3% | RPMI-8226 leukemia 11.2% | OVCAR-8 ovarian 17.7% | OVCAR-4 ovarian 43.5% | SK-OV-3 ovarian 20.6% | IGROV1 ovarian 36%
active: OVCAR-3 ovarian 1.51% | HS 578T breast 5.72% | NCI/ADR-RES ovarian 8.74%

O=C1/C(=C\c2cn(-c3ccccc3)nc2-c2ccc(-c3cccs3)cc2)CCc2ccccc21
inactive: SR leukemia 15.9% | RPMI-8226 leukemia 52.2% | OVCAR-8 ovarian 82.5% | OVCAR-4 ovarian 75.1% | SK-OV-3 ovarian 86.7% | IGROV1 ovarian 56.5% | OVCAR-3 ovarian 47.3% | HS 578T breast 81.8% | NCI/ADR-RES ovarian 35.5%

O=S(=O)(Nc1ccc(Cl)cc1)c1ccc(-c2cnc(C3CC3)o2)cc1
inactive: RPMI-8226 leukemia 15% | OVCAR-8 ovarian 29.2% | OVCAR-4 ovarian 63.7% | SK-OV-3 ovarian 30.2% | IGROV1 ovarian 33%
active: SR leukemia 9.93% | OVCAR-3 ovarian -17.3% | HS 578T breast 4.3% | NCI/ADR-RES ovarian 4.42%

COc1ccc2c(O)c(/C=C3\N=Nc4ccccc43)oc2c1C[C@@H]1CCNC[C@H]1F
inactive: RPMI-8226 leukemia 91.9% | OVCAR-4 ovarian 64.9% | SK-OV-3 ovarian 90.5% | IGROV1 ovarian 76.4% | OVCAR-3 ovarian 94% | HS 578T breast 60.3% | NCI/ADR-RES ovarian 72.1%
active: SR leukemia -38.5% | OVCAR-8 ovarian 0.196%

COc1ccc(/C(C)=C(/c2ccc(OCCCN(C)C)cc2)c2ccc(OC(=O)Cc3ccccc3)cc2)cc1
active: SR leukemia -0.597%
inactive: RPMI-8226 leukemia 48.1% | OVCAR-8 ovarian 87.6% | OVCAR-4 ovarian 87.9% | SK-OV-3 ovarian 73.4% | IGROV1 ovarian 95% | OVCAR-3 ovarian 81.2% | HS 578T breast 56.5% | NCI/ADR-RES ovarian 85.1%

O=C1Nc2ccccc2/C1=C\c1nc(-c2ccccc2)n2ccccc12
inactive: SR leukemia 101% | RPMI-8226 leukemia 81.9% | OVCAR-8 ovarian 95.5% | OVCAR-4 ovarian 73.7% | OVCAR-3 ovarian 115% | HS 578T breast 118% | NCI/ADR-RES ovarian 93.9%

CC(O)c1cnc(/C=C2\SC(=S)N(Cc3ccccc3)C2=O)s1 (stereo not given)
inactive: SR leukemia 32% | OVCAR-8 ovarian 52.1% | OVCAR-4 ovarian 101% | SK-OV-3 ovarian 95.7% | IGROV1 ovarian 94% | OVCAR-3 ovarian 53.2% | HS 578T breast 95.3% | NCI/ADR-RES ovarian 92.7%
active: RPMI-8226 leukemia 4.74%

O=Cc1ccc([N+](=O)[O-])s1
inactive: SR leukemia 63.2% | RPMI-8226 leukemia 94.6% | OVCAR-8 ovarian 87.1% | OVCAR-4 ovarian 98.3% | SK-OV-3 ovarian 109% | IGROV1 ovarian 79.8% | OVCAR-3 ovarian 105% | HS 578T breast 113% | NCI/ADR-RES ovarian 95.2%

CCOc1ccc(NC(=O)CSc2oc(-c3ccccc3)nc2S(=O)(=O)c2ccc(F)cc2)cc1
inactive: SR leukemia 69.8% | RPMI-8226 leukemia 73% | OVCAR-8 ovarian 49.5% | OVCAR-4 ovarian 66.1% | SK-OV-3 ovarian 77.5% | IGROV1 ovarian 94.8% | OVCAR-3 ovarian 64.9% | HS 578T breast 74.2% | NCI/ADR-RES ovarian 67.3%

Cn1c(-c2ccc(Br)cc2)c(O)c(=O)c2c(F)cccc21
inactive: SR leukemia 102% | RPMI-8226 leukemia 104% | OVCAR-8 ovarian 50.9% | OVCAR-4 ovarian 52.1% | SK-OV-3 ovarian 46.3% | IGROV1 ovarian 48.6% | OVCAR-3 ovarian 51.7% | HS 578T breast 84.9% | NCI/ADR-RES ovarian 21.8%

C=C(C)[C@@H]1CC[C@]2(C)[C@H](CC=C3[C@@H]4[C@H](C)[C@@H](C)CC[C@]4(CO)CC[C@]32C)[C@@]1(C)CCCN
active: SR leukemia -35.4% | RPMI-8226 leukemia -33.7% | OVCAR-8 ovarian -48.5% | OVCAR-4 ovarian 5.39%
inactive: SK-OV-3 ovarian 14.1% | IGROV1 ovarian 30% | OVCAR-3 ovarian 20.1% | HS 578T breast 25.3% | NCI/ADR-RES ovarian 14.1%

COCCn1cc(-c2nc(-c3cc4cccnc4n3CCOC)cs2)c2cc(OC)ccc21
active: OVCAR-3 ovarian 4.62%
inactive: SR leukemia 36.3% | RPMI-8226 leukemia 60.3% | OVCAR-8 ovarian 61.1% | OVCAR-4 ovarian 20% | SK-OV-3 ovarian 73.4% | IGROV1 ovarian 30.8% | HS 578T breast 58% | NCI/ADR-RES ovarian 58.3%

O=C1c2ccc3c4ccc5c6c(ccc(c7ccc(c2c37)C(=O)N1CCC[P+](c1ccccc1)(c1ccccc1)c1ccccc1)c64)C(=O)N(CCC[P+](c1ccccc1)(c1ccccc1)c1ccccc1)C5=O
inactive: SR leukemia 35.9% | RPMI-8226 leukemia 21.3% | OVCAR-8 ovarian 50.4% | OVCAR-4 ovarian 75.9% | SK-OV-3 ovarian 91.7% | IGROV1 ovarian 29.6% | OVCAR-3 ovarian 37.4% | HS 578T breast 81.2% | NCI/ADR-RES ovarian 97.2%
